In the library only some 3.7% were active in any assay of this set; here they are far more common.
TIM10 inh – TIM10 yeast growth inhibition. actives 1.4% (n = 330,000). inhibition, % at 10 µM. S. cerevisiae TIM10 strain growth, BacTiter-Glo luminescence, 24 h;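 active means inhibition of 40% or more at the single tested concentration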;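 further: wild-type TIM10 isogenic control strain grown at permissive 25 °C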
tim23-1 inh – tim23-1 yeast growth inhibition; inhibition, % at 20 µM; S. cerevisiae tim23-1 growth, BacTiter-Glo luminescence, 24 h; actives 1.3% (n = 330,000); AID 463212;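 active means growth inhibition of the mutant yeast at or above 50%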;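 further: temperature-sensitive mutant grown at 25 °C; plate controls were DMSO-treated mutant yeast for no effect and medium wells lacking yeast for full effect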
V-ATPase pH – yeast V-ATPase proton transport regulation by pHLuorin. S. cerevisiae, pHLuorin cytosolic pH fluorescence. response, % at 10 µM. actives 0.37% (n = 350,000). AID 504577; in the data active means response mostly above about 7.3%, no sharp cut-off; inactive means mostly below about 5.4%; further: actives read high
tim10-1 inh – tim10-1 yeast growth inhibition; S. cerevisiae tim10-1 ts strain growth, BacTiter-Glo, 24 h; inhibition, % at 20 µM; actives 2.2% (n = 330,000);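 active means inhibition of at least 40%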;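 further: mutant grown at 25 °C; 0% = DMSO wells with yeast and 100% = wells holding no yeast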
PfHsp90 yeast 2 – inhibits growth of yeast expressing Plasmodium falciparum Hsp90. actives 0.32% (n = 310,000). S. cerevisiae expressing PfHsp90, BacTiter-Glo ATP, 48 h; yeast lacking PDR1 and PDR3 efflux regulators. inhibition, % at 9.4 µM;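 active means every replicate shows inhibition above about 80%, whatever the replicate mean, limit read from the data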;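 further: 0% = DMSO neutral controls and 100% = 20 µM radicicol positive controls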
tim10 confirm – confirmation of TIM10 yeast growth inhibitors | actives 63% (n = 4,600) | inhibition, % at 10 µM | S. cerevisiae tim10 strain growth, BacTiter-Glo luminescence, 24 h | shares compounds with TIM10 inh;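 active means inhibition of yeast growth at or above a set limit in either of two replicates at 10 µM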;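 further: this counterscreen used the strain with wild-type TIM10; 0% = yeast with DMSO and 100% = medium wells lacking yeast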
* marks the source's active call; other numbers are inactive results; / = not tested or not shown.

SMILES | TIM10 inh | tim23-1 inh | V-ATPase pH | tim10-1 inh | PfHsp90 yeast 2 | tim10 confirm
COc1ccccc1N1CCN(C(=O)c2ccc([N+](=O)[O-])s2)CC1 | 42.8* | 34.8 | -0.5 | 24.8 | -3.5 | -12.6
CS(=O)(=O)c1ccc(Cl)c(NC(=O)CN2CCN(S(=O)(=O)/C=C/c3ccccc3)CC2)c1 | / | / | 3.2 | / | -4.1 | /
Oc1cccc(Nc2nc(O)c(/C=C3\C=Nc4ccccc43)s2)c1 | 18.5 | -6.6 | -0.1 | -1.2 | -18.1 | /
O=C(c1ccccc1)N1CCCC(c2ccc(Cl)cc2)=N1 | 25.6 | 41.1 | 0.2 | 34.7 | / | /
COCCCNC(=O)CC1C[C@H](C(=O)N2CCOCC2)[C@@]2(CCC3CCCC3)c3[nH]c4ccc(OC)cc4c3CCN2C1=O (stereo not given in full) | 5.7 | 34.8 | 3.6 | 13.8 | 1.9 | /
CC(Sc1nnnn1-c1ccccc1)C(=O)NC1CCCC1 (stereo not given) | 3.1 | 14.9 | 1.7 | 12.8 | 2.9 | /
CC(C)(C)c1cc(S(=O)(=O)CCc2ccncc2)cc(C(C)(C)C)c1F | 5.6 | 23.1 | -0.6 | 33.4 | 2.0 | /
Cc1ccc(C(=O)NCc2ccc3c(c2)OCO3)c(C)c1 | 66.9* | 4.1 | -0.6 | -4.4 | -5.4 | 8.4
CC(C)(C)Cc1c(-c2ccc(Br)cc2)nc2ccc(Br)cn12 | / | / | -0.5 | / | / | /
CNc1nc(SCC(=O)Nc2ccccc2)nc(N2CCOCC2)n1 | -5.2 | 10.5 | 3.3 | -12.1 | 1.1 | /
Cc1cc(-n2c(C)cc(C(=O)CSc3nncn3C)c2C)no1 | -10.2 | -12.0 | 3.6 | -6.2 | -10.9 | /
COc1ccc(N(CCOc2ccccc2)S(=O)(=O)c2ccccc2)cc1 | -19.4 | 26.8 | 2.2 | 6.7 | 3.9 | /
CC(C)(C)C(=O)c1sc2nc(-c3cccs3)cc(C(F)(F)F)c2c1N | 6.6 | 32.5 | 1.5 | 38.3 | -20.9 | /
Cc1ccc(/C=N/NC(=S)NCCc2ccccc2)s1 | 10.0 | -2.7 | 2.5 | -59.8 | -1.3 | /
CC(=O)C(C(c1ccccc1)c1c[nH]c2ccccc12)[N+](=O)[O-] (stereo not given) | 36.3 | 36.5 | 3.3 | 37.9 | 19.3 | /
c1ccc(-c2csc(Nc3cccnc3)n2)cc1 | 41.6* | 26.5 | -2.5 | 26.7 | -2.3 | 19.7
CC(C)(C)c1ccc(/C=N/NC(=S)NC2CCCCC2)cc1 | 95.9* | 36.6 | -4.9 | 34.6 | -20.8 | 47.7*
COc1ccccc1N1CCN(C(=O)C2CCN(S(=O)(=O)c3ccc4c(c3)CC(C)N4C(C)=O)CC2)CC1 (stereo not given) | 4.5 | 0.6 | -0.3 | -5.9 | 18.1 | /
Cc1[nH]cnc1C(=O)N/N=C/c1ccc([N+](=O)[O-])s1 | 7.7 | 19.8 | 0.6 | 5.3 | 11.3 | /
CC(=O)N1CC(=O)N(Cc2ccccc2)/C(=C/c2ccccc2)C1=O | 43.8* | 48.2 | 0.0 | 38.4 | 8.5 | 40.4*
COc1cccc(NC(=S)N2c3ccccc3CC2C)c1 (stereo not given) | 14.2 | 29.1 | 1.1 | 16.8 | -4.7 | /
Cc1ccc(NC(=O)COc2ccc(N(C)S(=O)(=O)c3ccc(F)cc3)cc2)cc1 | -11.5 | 18.4 | 5.0 | 11.8 | 1.8 | /
N#C/C(=C/C=C/c1ccccc1)C(=O)Nc1ccccc1 | 21.0 | 28.2 | 0.8 | 14.5 | 11.7 | /
Cc1ccc(S(=O)(=O)c2nc(Nc3nccs3)sc2Cl)cc1 | 48.1* | 18.1 | 2.0 | 29.3 | / | 29.2
O=C(CNC(=O)C1CCCCC1)Nc1cc(Cl)cc(Cl)c1 | 40.7* | 3.8 | -4.9 | 14.8 | -137.2 | 8.3
SMILES | TIM10 inh | tim23-1 inh | V-ATPase pH | tim10-1 inh | PfHsp90 yeast 2 | tim10 confirm
O=C(NCCc1ccccc1)c1ccc(S(=O)(=O)N2CCCC2)cc1 | 61.9* | 23.4 | 4.3 | 19.3 | -2.2 | 3.4
O=C(NC1=NCCS1)c1cc(-c2cccc(Br)c2)nc2ccccc12 | 43.3* | 47.0 | -1.0 | 36.1 | -12.5 | 9.7
Cc1scc(C(=O)N/N=C/c2ccco2)c1C | 5.3 | 14.7 | 1.0 | -11.1 | 66.0 | /
O=C(/C=C/c1cccc(Br)c1)NCC1CCCCC1 | 41.1* | 21.6 | 4.8 | 25.6 | -35.7 | 33.4*
S=C(NCc1cccs1)Nc1cc(Cl)cc(Cl)c1 | 47.1* | 42.4 | -2.3 | 38.6 | -23.7 | 55.6*
O=C(Nc1ccc(Cc2ccncc2)cc1)c1ccc(Br)o1 | 44.4* | 34.2 | -0.1 | 6.4 | -5.5 | 35.7*
COc1ccc(-c2cc(C3CCN(c4cc(Cl)nc(N)n4)CC3)[nH]n2)cc1 | 42.9* | 37.9 | 3.4 | 15.9 | 27.6 | 27.7
O=C(CNCCC1=CCCCC1)Nc1ccccc1N1CCCCC1 | 40.5* | 33.4 | 1.3 | 28.0 | 7.7 | 23.6
Cc1nnc(SCC(=O)NC2CCCC2)n1C(C)C | -1.4 | -8.2 | -1.6 | -12.1 | -1.1 | /
S=c1[nH]nc(-c2ccc(Cl)cc2Cl)n1Cc1ccccc1 | 55.9* | 43.6 | -2.7 | 28.3 | -80.2 | 16.9

Source: PubChem BioAssay
